# Unmarked numbers belong to inactive results. Records with an inconclusive call do not appear. Entries that show only a call come without a potency. Active and inactive are the calls of the source. Unless noted, calls come from the whole dose curve; as a rule, active = well fitted curve in the direction sought with a large enough effect in the repeat runs; inconclusive = weak or mixed curves; inactive = no such curve, though single readings can be large; an effect the other way counts as inactive or inconclusive.
# Tests used:
# [1] = qHTS assay to identify small molecule antagonists of the estrogen related receptor (ERR) signaling pathway from Tox21 library - cell viability counter screen (AID 1224834); details: ERR reporter cells viability, CellTiter-Fluor, 17.5 h; series mostly up to 92.4 µM; note: nearly all actives have a fitted effect of over 30% in size; note: potency is the fitted concentration of half-maximal effect
# In short: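 ERR reporter cells, 2,000 per well, rested 6 h, then exposed to compound in DMSO for 17.5 hours at 37 C. Viability read as fluorescence after 30 min with CellTiter-Fluor.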
# [2] = target: Luciferin 4-monooxygenase (Photinus pyralis) (UniProt P08659); assay: qHTS assay to identify small molecule inhibitors of firefly luciferase (AID 1224835); note: nearly all actives have a fitted effect of over 25% in size; details: purified P. pyralis luciferase, luminescence inhibition; series mostly up to 52.9 µM
# In short: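 Biochemical qHTS: compounds run as interplate titrations against purified firefly enzyme, with D-luciferin and ATP each at its KM concentration. Light output recorded by CCD imaging.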
# [3] = target: Nuclear receptor subfamily 1 group I member 3 (Homo sapiens) (UniProt Q14994); assay: qHTS assay to identify small molecule agonists of the constitutive androstane receptor (CAR) signaling pathway (AID 1224839); details: HepG2 hCAR CYP2B6-luciferase, agonist mode, 24 h; series mostly up to 92.4 µM; note: nearly all actives have a fitted effect of over 15% in size; note: potency is the fitted concentration of half-maximal effect
# In short: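 In this screen, CAR-driven CYP2B6 promoter activity is measured by luminescence in HepG2-CYP2B6-hCAR cells after 24 h with test compounds and 0.75 uM PK11195 (final concentration).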
# [4] = qHTS assay to identify small molecule antagonists of the estrogen related receptor signaling pathway with the pleiotropic PPARgamma coactivator (PGC) from Tox21 10K library (AID 1224841; call rule not given here; note: actives are mostly falling curves and most rising ones were filed inactive; nearly all actives have a fitted effect of over 50% in size; note: potency is the fitted concentration of half-maximal effect); details: PGC/ERR reporter cell line, ONE-Glo luciferase, 18 h; series mostly up to 92.4 µM
# In short: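 PGC/ERR cell line, 2,000 cells/well, pre-incubated 6 hours at 37 C, then exposed to compounds for 18 hours at 37 C; luciferase read with One-Glo luminescence after 30 min at room temperature.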
# [5] = qHTS assay to identify small molecule agonists of the estrogen related receptor signaling pathway with the pleiotropic PPARgamma coactivator (PGC) from Tox21 10K library (AID 1224842); details: PGC/ERR reporter cell line, luciferase ONE-Glo, 18 h; series mostly up to 92.4 µM; note: nearly all actives have a fitted effect of over 15% in size; note: potency is the fitted concentration of half-maximal effect
# In short: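 PGC/ERR reporter cell line, 2,000 cells per well, incubated 6 h at 37 C before 23 nL compound in DMSO was added. After 18 h at 37 C, One-Glo luminescence read following 30 min at room temperature.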
# [6] = qHTS assay to identify small molecule agonists of the hypoxia (HIF-1) signaling pathway - cell viability counter screen (AID 1224844; calls by dose curve; note: nearly all actives have a fitted effect of over 50% in size; note: potency is the fitted concentration of half-maximal effect); details: HRE-bla ME-180 viability, CellTiter-Glo luminescence, 17 h; series mostly up to 76.8 µM
# In short: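 HRE-bla ME-180 cells, 2,000/well in 0.5% dialyzed FBS medium, treated 17 h at 37C with compounds. Viability read in the same wells as the bla reporter, by CellTiter-Glo luminescence after 30 min at room temperature.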
# [7] = qHTS RealTime-Glo MT Cell Viability Assay in HepG2 cells - 24 hour (AID 1224867); details: RealTime-Glo luminescence; series mostly up to 76.8 µM; note: nearly all actives have a fitted effect of over 50% in size
# In short: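 Tox21 10K library screened in qHTS format on HepG2 cells carrying RealTime-Glo reagents. Compounds were added after a 5 h preincubation, and the luminescent signal from continuous culture was measured repeatedly during 40 h treatment.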
# [8] = A CellTox Green Cytotoxicity Assay to monitor cytotoxicity in HEK293 cells - 0 hour (AID 1224869); details: CellTox Green fluorescence; series mostly up to 76.8 µM; note: nearly all actives have a fitted effect of over 50% in size
# In short: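 HEK293 cells, 600/well, were preincubated 5 hours and then exposed to compounds at 37 C for up to 40 hours. A cell-impermeant cyanine dye staining dead-cell DNA was read by fluorescence at 0, 8, 16, 24, 32 and 40 h time points.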
# [9] = qHTS assay to identify small molecule agonists of the constitutive androstane receptor (CAR) signaling pathway - cell viability counter screen (AID 1224836); details: HepG2-CYP2B6-hCAR viability, CellTiter-Fluor, 23 h, PK11195 added to every well; series mostly up to 92.4 µM; note: nearly all actives have a fitted effect of over 45% in size; note: potency is the fitted concentration of half-maximal effect
# In short: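 Compound titrations (15 concentrations) went onto HepG2-CYP2B6-hCAR cells 4 h after seeding, alongside PK11195 at a final 0.75 uM; a 23 h, 37 C/5% CO2 incubation preceded CellTiter-Fluor viability measurement.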
# [10] = qHTS assay to identify small molecule antagonists of the constitutive androstane receptor (CAR) signaling pathway - cell viability counter screen (AID 1224837); details: HepG2-CYP2B6-hCAR viability, CellTiter-Fluor, 23 h, co-treated with 50 nM CITCO; series mostly up to 92.4 µM; note: nearly all actives have a fitted effect of over 45% in size; note: potency is the fitted concentration of half-maximal effect
# In short: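 HepG2 cells stably carrying hCAR and CYP2B6-2.2kb reporter, stimulated with 50 nM CITCO and compounds at 15 concentrations for 23 h at 37 C. Viability measured by CellTiter-Fluor fluorescence.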
# [11] = target: Nuclear receptor subfamily 1 group I member 3 (Homo sapiens) (UniProt Q14994); assay: qHTS assay to identify small molecule antagonists of the constitutive androstane receptor (CAR) signaling pathway (AID 1224838); details: HepG2-CYP2B6-hCAR luciferase, CITCO-stimulated, 24 h; series mostly up to 92.4 µM; note: nearly all actives have a fitted effect of over 40% in size
# In short: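 HepG2 cells stably carrying hCAR and a CYP2B6-2.2kb luciferase reporter, seeded 4 hrs before compound (15 concentrations). Stimulated with 50 nM CITCO for 24 hr at 37 C. ONE-Glo luminescence read after 30 min at room temperature.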
# [12] = qHTS assay to identify small molecule antagonists of the estrogen related receptor signaling pathway with the pleiotropic PPARgamma coactivator (PGC) from Tox21 10K library - cell viability counter screen (AID 1224840; active = well fitted cell-killing curve with a large enough effect in the repeat runs, not every such curve was filed as active; note: nearly all actives have a fitted effect of over 40% in size; note: potency is the fitted concentration of half-maximal effect); details: PGC/ERR reporter cells viability, CellTiter-Fluor, 17.5 h; series mostly up to 92.4 µM
# In short: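 PGC/ERR cells (2,000/well) plated 6 h, then compound-treated for 17.5 h at 37 C. Viability measured by CellTiter-Fluor fluorescence after 30 min at 37 C, multiplexed with the pathway assay.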
# [13] = qHTS assay to identify small molecule agonists of H2AX (AID 1224845; active = well fitted activation curve with a large enough effect in the signal ratio in the repeat runs, not every such curve was filed as active; the % refers to the signal ratio); details: CHO-K1 phospho-H2AX Ser139 HTRF, 3 h; series mostly up to 154 µM
# In short: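 Wild-type CHO-K1 cells, plated overnight, exposed 3hr at 37C to 15 concentrations (0.76% DMSO final). Lysed, then HTRF anti-pH2AX (S139) cryptate and anti-H2AX-d2 antibodies, 24 hr room temperature; 665/620 nm emission read.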
# [14] = qHTS assay to identify small molecule agonists of the hypoxia (HIF-1) signaling pathway (AID 1224846; active = well fitted activation curve with a large enough effect in the signal ratio in the repeat runs, not every such curve was filed as active; the % refers to the signal ratio); details: HRE-bla ME-180 cells, beta-lactamase ratio, 17 h; series mostly up to 76.8 µM
# In short: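 HRE-bla ME-180 beta-lactamase reporter cells in medium with 0.5% dialyzed FBS, pre-incubated 5 h then exposed to compounds 17 h at 37C, 5% CO2; reporter induction read with CCF4-AM FRET substrate.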
# [15] = qHTS RealTime-Glo MT Cell Viability Assay in HEK293 cells - 32 hour (AID 1224868); details: RealTime-Glo luminescence; series mostly up to 76.8 µM; note: nearly all actives have a fitted effect of over 50% in size; note: potency is the fitted concentration of half-maximal effect
# In short: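 Luminescence generated by NanoLuc from substrate produced by living HEK293 cells served as the viability signal. Each value reflects the reading at its stated time point during continuous 40 h compound exposure at 37 C.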
# [16] = qHTS assay to identify small molecule agonists of H2AX - cell viability counter screen (AID 1224847; calls by dose curve; note: nearly all actives have a fitted effect of over 30% in size; note: potency is the fitted concentration of half-maximal effect); details: CHO-K1 viability, CellTiter-Glo luminescence, 3 h; series mostly up to 154 µM
# In short: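 Read-out: CellTiter-Glo luminescence, 30 min RT. Cells: wild-type CHO-K1, 1000/well, 10% FBS, plated overnight at 37C. Treatment: 15 concentrations, 3 hr, 37C, 0.76% DMSO.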
# [17] = qHTS assay to identify small molecule agonists of the estrogen related receptor (ERR) signaling pathway from Tox21 library (AID 1224849; calls by dose curve; note: nearly all actives have a fitted effect of over 15% in size); details: ERR reporter cell line, ONE-Glo luciferase, 18 h; at 92.4 µM (top of the series) unless noted
# In short: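 ERR reporter cells (NTP line) pre-incubated 6 hours at 37 C, then exposed to compounds for 18 hours at 37 C. ONE-Glo luciferase luminescence was read after 30 minutes at room temperature.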
# [18] = qHTS assay to identify small molecule antagonists of the estrogen related receptor (ERR) signaling pathway from Tox21 library (AID 1224848); details: ERR reporter cell line, luciferase antagonist mode, 18 h; series mostly up to 92.4 µM; note: nearly all actives have a fitted effect of over 50% in size; note: potency is the fitted concentration of half-maximal effect
# In short: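 Luminescent reporter read-out (ONE-Glo) from NTP's ERR cell line after 18 h treatment at 37 C with DMSO-dissolved Tox21 compounds; cells pre-plated 6 h beforehand at 2,000 per well.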
# [19] = target: Thyrotropin receptor (Homo sapiens) (UniProt P16473); assay: qHTS assay to identify small molecule agonists of the thyroid stimulating hormone receptor (TSHR) signaling pathway (AID 1224843; calls by dose curve; note: nearly all actives have a fitted effect of over 45% in size; note: potency is the fitted concentration of half-maximal effect); details: TSHR-HEK293 cells, cAMP HTRF, agonist mode, 30 min; series mostly up to 92.4 µM
# In short: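 Steps: seed 800 TSHR-HEK293 cells per well; add test compound and hold 30 min at ambient temperature; dispense cAMP-d2 then anti-cAMP cryptate; incubate 1 h at ambient; measure fluorescence intensity.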
# Nuclear receptor subfamily 1 group I member 3 (Homo sapiens), sequence (Q14994 whole entry, looked up): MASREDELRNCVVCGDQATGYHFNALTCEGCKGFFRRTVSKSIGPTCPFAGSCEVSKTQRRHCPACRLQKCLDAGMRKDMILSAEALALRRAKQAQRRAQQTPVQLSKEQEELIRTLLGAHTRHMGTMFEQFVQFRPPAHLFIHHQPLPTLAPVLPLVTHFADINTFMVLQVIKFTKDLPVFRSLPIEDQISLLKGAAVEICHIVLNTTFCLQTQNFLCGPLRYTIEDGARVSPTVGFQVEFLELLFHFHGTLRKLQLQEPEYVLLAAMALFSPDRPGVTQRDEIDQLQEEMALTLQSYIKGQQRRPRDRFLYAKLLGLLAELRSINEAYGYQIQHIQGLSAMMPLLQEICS
# Thyrotropin receptor (Homo sapiens), sequence (P16473 whole entry, looked up): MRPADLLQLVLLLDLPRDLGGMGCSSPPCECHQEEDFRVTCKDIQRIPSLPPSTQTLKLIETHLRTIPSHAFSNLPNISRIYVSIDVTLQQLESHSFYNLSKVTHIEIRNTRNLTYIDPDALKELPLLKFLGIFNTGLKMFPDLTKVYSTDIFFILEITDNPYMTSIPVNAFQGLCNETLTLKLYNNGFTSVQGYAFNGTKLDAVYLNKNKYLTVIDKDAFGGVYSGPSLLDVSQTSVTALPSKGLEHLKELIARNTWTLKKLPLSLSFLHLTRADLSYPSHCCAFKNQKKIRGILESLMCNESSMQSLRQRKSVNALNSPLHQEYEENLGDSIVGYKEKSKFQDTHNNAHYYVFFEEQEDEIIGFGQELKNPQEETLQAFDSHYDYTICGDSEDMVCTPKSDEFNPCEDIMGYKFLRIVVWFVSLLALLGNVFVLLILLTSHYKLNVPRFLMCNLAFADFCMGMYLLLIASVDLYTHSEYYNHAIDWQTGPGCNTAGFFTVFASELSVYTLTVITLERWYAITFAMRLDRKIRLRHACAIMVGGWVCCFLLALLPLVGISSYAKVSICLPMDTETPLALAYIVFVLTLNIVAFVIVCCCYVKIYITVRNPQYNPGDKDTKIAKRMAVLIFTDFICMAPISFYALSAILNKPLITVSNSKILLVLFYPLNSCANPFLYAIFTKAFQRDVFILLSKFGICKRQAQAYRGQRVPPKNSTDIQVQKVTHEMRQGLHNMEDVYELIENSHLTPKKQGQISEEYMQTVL
# Luciferin 4-monooxygenase (Photinus pyralis), sequence (P08659 whole entry, looked up): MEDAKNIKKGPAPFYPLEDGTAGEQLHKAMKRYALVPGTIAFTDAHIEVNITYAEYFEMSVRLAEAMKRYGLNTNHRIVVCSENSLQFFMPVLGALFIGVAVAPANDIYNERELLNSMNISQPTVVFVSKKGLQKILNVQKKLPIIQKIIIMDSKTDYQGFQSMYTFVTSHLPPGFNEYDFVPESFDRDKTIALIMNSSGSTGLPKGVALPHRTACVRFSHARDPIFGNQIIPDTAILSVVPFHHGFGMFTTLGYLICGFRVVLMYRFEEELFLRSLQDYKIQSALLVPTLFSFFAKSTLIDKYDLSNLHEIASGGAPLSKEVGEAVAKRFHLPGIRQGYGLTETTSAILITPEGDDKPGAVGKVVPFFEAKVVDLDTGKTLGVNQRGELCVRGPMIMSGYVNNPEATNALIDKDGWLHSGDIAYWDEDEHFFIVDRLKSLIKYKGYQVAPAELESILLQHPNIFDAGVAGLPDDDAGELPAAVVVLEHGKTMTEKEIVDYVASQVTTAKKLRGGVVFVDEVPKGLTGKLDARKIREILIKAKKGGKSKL
Structure (SMILES),Potency [1],Potency [2],Potency [3],Potency [4],Potency [5],Potency [6],Potency [7],Potency [8],Potency [9],Potency [10],Potency [11],Potency [12],Potency [13],outcome [14],Potency [15],Potency [16],"activity change, positive = activation [17]",Potency [18],Potency [19]
Brc1cc2ccccc2c2ccccc12,inactive,inactive,17.4 µM (active),61.6 µM (active),inactive,44 µM (active),inactive,inactive,,,,,,,,,,,
CN1C(C(=O)Nc2ccccn2)=C(O)c2sccc2S1(=O)=O,inactive,,inactive,,,inactive,inactive,inactive,inactive,inactive,inactive,inactive,inactive,inactive,inactive,,,,
Nc1ccc(N=Nc2ccccc2)c(N)c1,26.7 µM (active),,,,,inactive,,inactive,30 µM (active),53.3 µM (active),,26.7 µM (active),,inactive,42.7 µM (active),98.6 µM (active),,,
C=C1c2cccc(O)c2C(O)=C2C(=O)[C@]3(O)C(O)=C(C(N)=O)C(=O)[C@@H](N(C)C)[C@@H]3[C@@H](O)[C@H]12,inactive,,inactive,inactive,inactive,,inactive,inactive,inactive,inactive,inactive,inactive,inactive,,inactive,inactive,-14.2% [at 42.5 µM],,
CC(=O)Oc1ccc([N+](=O)[O-])cc1CCl,30.6 µM (active),,inactive,inactive,inactive,49 µM (active),inactive,inactive,43.3 µM (active),30.6 µM (active),inactive,30.6 µM (active),inactive,inactive,3.89 µM (active),,,inactive,
Cc1ccc(Cl)c(Nc2ccccc2C(=O)O)c1Cl,inactive,,,,,,inactive,,inactive,inactive,,inactive,inactive,,inactive,inactive,,,inactive
CCOC(=O)OC(C)OC(=O)[C@@H]1N2C(=O)[C@@H](NC(=O)[C@H](N)c3ccccc3)[C@H]2SC1(C)C (stereo partly drawn),inactive,,inactive,,,inactive,inactive,inactive,inactive,inactive,inactive,inactive,inactive,,inactive,inactive,,,inactive
O=C=Nc1ccc(Cl)c(Cl)c1,inactive,,inactive,inactive,inactive,inactive,inactive,inactive,inactive,inactive,inactive,inactive,inactive,inactive,inactive,inactive,-41%,26.9 µM (active),inactive
CC(C)C(O)(c1ccc(OC(F)(F)F)cc1)c1cncnc1 (stereo not drawn),inactive,,inactive,,,inactive,inactive,inactive,inactive,inactive,inactive,inactive,inactive,,,inactive,,,48.4 µM (active)
O=C1NCCN1CCO,inactive,,inactive,,,inactive,inactive,inactive,inactive,inactive,inactive,,inactive,inactive,inactive,inactive,,,
CCCCN(CCN(CCCC)C(=O)N1CCOCC1)C(=O)N1CCOCC1,inactive,,inactive,,,,inactive,inactive,inactive,inactive,inactive,inactive,inactive,inactive,inactive,,,,
N#CCCN(CCO)CCO,inactive,,inactive,,,inactive,inactive,inactive,inactive,inactive,inactive,inactive,inactive,,inactive,inactive,,,
CCCCCCCCCI,inactive,,inactive,inactive,8.79 µM (active),inactive,,inactive,inactive,inactive,inactive,inactive,inactive,inactive,inactive,,,inactive,24.8 µM (active)
COc1ccc(OC(=O)N(CC(=O)O)Cc2ccc(OCCc3nc(-c4ccccc4)oc3C)cc2)cc1,inactive,,inactive,inactive,inactive,,inactive,inactive,inactive,inactive,,inactive,inactive,inactive,inactive,,-6.74% [at 42.5 µM],,inactive
Clc1cc(Cl)nc(Cl)n1,inactive,,inactive,,,,inactive,inactive,inactive,inactive,inactive,,inactive,,,inactive,,,inactive
CC(C)C=O,inactive,,inactive,inactive,inactive,inactive,inactive,inactive,inactive,inactive,inactive,inactive,inactive,inactive,inactive,inactive,0.557%,inactive,
Nc1ncnc2c1ncn2[C@H]1CC[C@@H](CO)O1,inactive,,inactive,,,inactive,inactive,inactive,inactive,inactive,inactive,,inactive,inactive,inactive,,,,inactive

# From PubChem BioAssay (Tox21)
